Source: PubChem BioAssay (NCATS)
Several values for one entry are separate records, joined by “and”; a condition that tells them apart may be missing. Equal values may be shown once. Inconclusive results are not listed. The source holds several records for some structures; these can differ, active in one and inactive in another. Activity calls are given as the source filed them. The call rests on the fitted dose curve; in most records, active means well fitted curve in the direction sought with a large enough effect; inconclusive means small, poorly fitted or top-dose-only effect, or another doubt; inactive means no such curve, though single readings can be large; an effect the other way counts as inactive or inconclusive.

Experiments:
[1] = BET inhibitor-based combinations targeting novel dependencies in MECOM-rearranged (r) AML: SET-2 cell line (AID 2202231); conditions: SET-2 AML cells viability, CellTiter-Glo luminescence, 48 h; viability: stronger effect = lower value, concentration not given here; further: nearly all actives have a fitted effect of over 35% in size;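 on viability: plate controls were DMSO treated cells for no effect and wells without cells for full effect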
How it was run: (§1)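 A 48 hr incubation preceded viability reading by CellTiter-Glo, with 15 min room-temperature development. Dose series had 11 points; normalization used DMSO and empty wells; AUC was computed and mean-centered per line as Z-AUC.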

[2] = BET inhibitor-based combinations targeting novel dependencies in MECOM-rearranged (r) AML: OCI-AML3 cell line (AID 2202232); conditions: Potency: OCI-AML3 viability; further: nearly all actives have a fitted effect of over 35% in size
How it was run: as §1

[3] = BET inhibitor-based combinations targeting novel dependencies in MECOM-rearranged (r) AML: MV-4-11 cell line (AID 2202233); further: nearly all actives have a fitted effect of over 45% in size
How it was run: (§2)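 Each compound is tested in an 11-point concentration series against 500 seeded cells/well for 48 hr. The luminescent viability signal is normalized to DMSO and blank wells, then reduced to AUC and a cell-line-centred Z-AUC.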

[4] = BET inhibitor-based combinations targeting novel dependencies in MECOM-rearranged (r) AML: HNT-34 cell line (AID 2202234); further: nearly all actives have a fitted effect of over 35% in size
How it was run: as §2

[5] = BET inhibitor-based combinations targeting novel dependencies in MECOM-rearranged (r) AML: UCSD-AML1 cell line (AID 2202235); further: nearly all actives have a fitted effect of over 40% in size
How it was run: as §2

[6] = BET inhibitor-based combinations targeting novel dependencies in MECOM-rearranged (r) AML: AML-191 cell line (AID 2202236; further: nearly all actives have a fitted effect of over 35% in size)
How it was run: as §1

[7] = BET inhibitor-based combinations targeting novel dependencies in MECOM-rearranged (r) AML: AML-194 cell line (AID 2202237; further: nearly all actives have a fitted effect of over 40% in size)
How it was run: as §1
Potency means the concentration at half of the fitted maximal effect.

Compound | Potency [1] | Potency [2] | Potency [3] | Potency [4] | Potency [5] | Potency [6] | viability [1] | Potency [7]
CN1CCCN(C(=O)c2cccc(-c3ccc(/C=C4/C(=O)Nc5ccc(Cl)cc54)o3)c2)CC1 | 20900 nM (active) | 6610 nM (active) | 662 nM (active) | 2630 nM (active) | 1.32 µM (active) | 2950 nM (active) |  | 
CC(C)C(N)C(=O)OCC(CO)OCn1cnc2c(=O)[nH]c(N)nc21 (configuration not stated) |  | inactive | inactive | inactive | inactive | inactive | 87% (inactive) | 
N[C@@H]1CN(c2c(F)cc3c(=O)c(C(=O)O)cn([C@@H]4C[C@@H]4F)c3c2Cl)CC12CC2 |  | inactive | inactive | inactive | inactive | inactive | 105% (inactive) | 
CC(C)c1ccc(Cn2ccc3c4c(N)nc(NC5CC5)nc4ccc32)cc1 | 468 nM (active) | 1480 nM (active) | 2090 nM (active) | 1320 nM (active) | 1.32 µM (active) | 1320 nM (active) |  | 
C[C@@]12C(=O)OC(=O)[C@]1(C)[C@H]1CC[C@@H]2O1 | 4170 nM (active) | 3720 nM (active) | 3320 nM (active) | 2950 nM (active) | 7.42 µM (active) | 2950 nM (active) |  | 2630 nM (active)
C[C@H](CCC(=O)O)[C@H]1CC[C@H]2[C@@H]3[C@H](O)C[C@@H]4C[C@H](O)CC[C@]4(C)[C@H]3CC[C@]12C |  | inactive | inactive | inactive | inactive | inactive | 104% (inactive) | 
COc1cc(O)c2c(c1)C1OC1C[C@H](O)[C@H](O)C(=O)C=CC[C@H](C)OC2=O (some centres not stated) | 5900 nM (active) | 742 nM (active) | 132 nM (active) | 934 nM (active) | 1.48 µM (active) | 1320 nM (active) |  | 
COc1ncc(-c2ccc3nccc(-c4ccnnc4)c3c2)cc1NS(=O)(=O)c1ccc(F)cc1F | 332 nM (active) | 83.3 nM (active) | 105 nM (active) | 263 nM (active) | 0.0372 µM (active) | 209 nM (active) |  | 
O=C1NC(=O)[C@@H](c2c[nH]c3ccccc23)[C@H]1c1cn2c3c(cccc13)CCC2 | 2350 nM (active) | 1180 nM (active) | 1320 nM (active) | 934 nM (active) | 1.05 µM (active) | 934 nM (active) |  | 934 nM (active)
O=C(Nc1cc(Oc2cc(F)c(NC(=O)C3(C(=O)Nc4ccc(F)cc4)CC3)cc2F)ccn1)C1CC1 | 11800 nM (active) | 11800 nM (active) | 235 nM (active) | 7420 nM (active) | 14.8 µM (active) | 16600 nM (active) |  | 
COCCn1c2c([n+](Cc3cnccn3)c1C)C(=O)c1ccccc1C2=O | 1180 nM (active) | 52.5 nM (active) | 66.1 nM (active) | 166 nM (active) | 0.105 µM (active) | 148 nM (active) |  | 
CC[C@H]1OC(=O)[C@H](C)[C@@H](O[C@H]2C[C@@](C)(OC)[C@@H](O)[C@H](C)O2)[C@H](C)[C@@H](O[C@@H]2O[C@H](C)C[C@H](N(C)C)[C@H]2O)[C@](C)(O)C[C@@H](C)C(=O)[C@H](C)[C@@H](O)[C@]1(C)O |  | inactive | inactive | inactive | inactive | inactive | 113% (inactive) | 
COc1ccc(S(=O)(=O)N[C@@H](CNc2nc(C)nc(N3CCC(c4ccc5c(n4)NCCC5)CC3)c2C)C(=O)O)cc1 |  | inactive | inactive | inactive | inactive | inactive | 111% (inactive) | inactive
Cc1ccc(Nc2ncc3c(n2)N(C)C(=O)N(c2cc(NC(=O)c4cccc(C(F)(F)F)c4)ccc2C)C3)cn1 | 934 nM (active) | 263 nM (active) | 37.2 nM (active) | 11.8 nM (active) | 0.0934 µM (active) | 83.3 nM (active) |  | 
COc1ccc([C@@H]2CC(=O)c3c(O)cc(O[C@@H]4O[C@H](CO[C@@H]5O[C@@H](C)[C@H](O)[C@@H](O)[C@H]5O)[C@@H](O)[C@H](O)[C@H]4O)cc3O2)cc1O |  | inactive | inactive | inactive | inactive | inactive | 119% (inactive) | 
COc1ccnc2[nH]cc(C(=O)C(=O)N3CCN(C(=O)c4ccccc4)C[C@H]3C)c12 |  | inactive | inactive | inactive | inactive | inactive | 113% (inactive) | inactive
CC(C)(O)[C@H]1CC[C@@](C)([C@H]2[C@@H](O)C[C@@]3(C)[C@@H]4C[C@H](O[C@@H]5O[C@H](CO)[C@@H](O)[C@H](O)[C@H]5O)[C@H]5C(C)(C)[C@@H](O[C@@H]6OC[C@@H](O)[C@H](O)[C@H]6O)CC[C@@]56C[C@@]46CC[C@]23C)O1 |  | inactive | inactive | inactive | inactive | inactive | 118% (inactive) | inactive
Cc1c[nH]c2nc(Nc3ccc(N4CCN(C)CC4)c(F)c3)nc(-c3cccc(CC#N)c3)c12 | 2630 nM (active) | 2950 nM (active) | 33.2 nM (active) | 662 nM (active) | 0.742 µM (active) | 742 nM (active) |  | 833 nM (active)
N#CC(c1ccnc(NCCc2cccnc2)n1)c1nc2ccccc2s1 (configuration not stated) | 18600 nM (active) | 18600 nM (active) | 6610 nM (active) | 14800 nM (active) | 18.6 µM (active) | 16600 nM (active) |  | 18600 nM (active)

Compound | Potency [1] | Potency [2] | Potency [3] | Potency [4] | Potency [5] | Potency [6] | viability [1] | Potency [7]
CCc1c(-c2ccccc2C)nc2c(C#N)c[nH]n2c1=O |  | inactive | inactive | inactive | 1.2 nM (active) and inactive | inactive | 112% (inactive) and 125% (inactive) | inactive
CC1(C)OC2=C(C(=O)c3ccccc3C2=O)[C@H](NCc2ccccc2)[C@@H]1O | 6610 nM (active) | 11800 nM (active) | 8330 nM (active) | 7420 nM (active) | 9.34 µM (active) | 7420 nM (active) |  | 7420 nM (active)
Cc1c(CN2CCC(Nc3ncnc4sc(CC(F)(F)F)cc34)CC2)ccc2c1cc(C#N)n2Cc1cn[nH]c1 | 3320 nM (active) | 13200 nM (active) | 3320 nM (active) | 16600 nM (active) | 16.6 µM (active) | 18600 nM (active) |  | 20900 nM (active)
C/C=C1\NC(=O)[C@H]2CSSCC/C=C\[C@H](CC(=O)N[C@H](C(C)C)C(=O)N2)OC(=O)[C@H](C(C)C)NC1=O | 29.5 nM (active) | 10.5 nM (active) | 11.8 nM (active) | 8.3 nM (active) | 0.0105 µM (active) | 14.8 nM (active) |  | 23.5 nM (active)
COc1ccc(S(=O)(=O)N(CCO)c2ccccc2CN(C)C/C=C/c2ccc(Cl)cc2)cc1 | 20900 nM (active) | 14800 nM (active) | 18600 nM (active) | 13200 nM (active) | 16.6 µM (active) | 14800 nM (active) |  | 18600 nM (active)
CCOC(=O)CCNc1cc(N2CCc3ccccc3CC2)nc(-c2ccccn2)n1 | 3720 nM (active) | 14800 nM (active) | 8330 nM (active) | 2350 nM (active) | 3.32 µM (active) | 2950 nM (active) |  | 2950 nM (active)
COc1ccc2c(c1)CC[C@@H]1[C@@H]2CC[C@]2(C)[C@@H](NCCCCCCN3C(=O)C=CC3=O)CC[C@@H]12 |  | inactive | inactive | inactive | inactive | inactive | 113% (inactive) | inactive
N#Cc1cccnc1N1CCN(C(=O)c2cccc(Cc3n[nH]c(=O)c4ccccc34)c2)CC1 | 296 nM (active) | 166 nM (active) | 59 nM (active) | 37.2 nM (active) | 0.0833 µM (active) | 118 nM (active) |  | 132 nM (active)
CNC1CCCN(c2c(F)cc3c(=O)c(C(=O)O)cn(C4CC4)c3c2OC)C1 (configuration not stated) |  | inactive | inactive | inactive | inactive | inactive | 112% (inactive) | inactive
CCC(=O)NCC[C@@H]1CCc2ccc3c(c21)CCO3 |  | inactive | inactive | inactive | inactive | inactive | 114% (inactive) | inactive
CN1C/C=C/CCOc2cccc(c2)-c2ccnc(n2)Nc2cccc(c2)C1 | 118 nM (active) | 468 nM (active) | 417 nM (active) | 417 nM (active) | 0.148 µM (active) | 296 nM (active) |  | 372 nM (active)
CS(=O)(=O)Nc1cc2occ(NC=O)c(=O)c2cc1Oc1ccccc1 |  | inactive | inactive | inactive | inactive | inactive | 101% (inactive) | inactive
O=C(CCc1ccc(O)cc1)c1c(O)cc(O)cc1O[C@@H]1O[C@H](CO)[C@@H](O)[C@H](O)[C@H]1O |  | inactive | inactive | inactive | inactive | inactive | 76.1% (inactive) | inactive
N#Cc1ccnc(N2C(=O)CC[C@H]2C(=O)N(c2cncc(F)c2)C(C(=O)NC2CC(F)(F)C2)c2ccccc2Cl)c1 (some centres not stated) |  | inactive | inactive | inactive | inactive | inactive | 91.5% (inactive) | inactive
C[C@]12CC[C@H](O)CC1=CC[C@@H]1[C@@H]2CC[C@]2(C)C(c3cccnc3)=CC[C@@H]12 |  | inactive | inactive | inactive | inactive | inactive | 107% (inactive) | inactive
C=C[C@H]1CN2CCC1C[C@@H]2C(O)c1ccnc2ccc(OC)cc12 (some centres not stated) |  | inactive | 18600 nM (active) | inactive | inactive | inactive | 103% (inactive) | inactive
CC[C@@H](Oc1cccc(CN(CCCOc2ccc(OC)cc2)c2nc3ccccc3o2)c1)C(=O)O |  | inactive | inactive | inactive | inactive | inactive | 110% (inactive) | inactive
Cc1cnc(NC(=O)c2cc(Oc3cnc(C(=O)N(C)C)nc3)c3cc(C)oc3c2)cn1 |  | inactive | inactive | inactive | inactive | inactive | 126% (inactive) | inactive
